Test results published in PubChem BioAssay (NCATS).
Records with an inconclusive call do not appear. Where a call stands in place of a potency, no number is given. Unmarked numbers belong to inactive results. Active and inactive are the calls of the source. Calls follow the shape of the dose curve; as a rule, active = well fitted cell-killing curve with a large enough effect; inconclusive = small, poorly fitted or top-dose-only effect, or effect the other way; inactive = no such curve, though single readings can be large or run the other way.

Experiments:
[1] = Quantitative High-Throughput drug screen in 47 multiple myeloma cell lines against the NCATS MIPE library collection: FR4_PLB cell viability assay (AID 1918924; also: nearly all actives have a fitted effect of over 35% in size)
Procedure, shortened: (§1)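 qHTS of the MIPE 4.0 collection: 500 myeloma cells/well, 48 h drug exposure at 37C in 5% CO2, then CellTiter-Glo for 5 min at room temperature before luminescence reading.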

[2] = Quantitative High-Throughput drug screen in 47 multiple myeloma cell lines against the NCATS MIPE library collection: Delta47_JCRB cell viability assay (AID 1918925; also: nearly all actives have a fitted effect of over 45% in size)
Procedure, shortened: as §1

[3] = Quantitative High-Throughput drug screen in 47 multiple myeloma cell lines against the NCATS MIPE library collection: ARD_JJKsccE7 cell viability assay (AID 1918929)
Procedure, shortened: as §1

[4] = Quantitative High-Throughput drug screen in 47 multiple myeloma cell lines against the NCATS MIPE library collection: Karpas620_DSMZ cell viability assay (AID 1918959); also: nearly all actives have a fitted effect of over 30% in size
Procedure, shortened: as §1

[5] = Quantitative High-Throughput drug screen in 47 multiple myeloma cell lines against the NCATS MIPE library collection: EJM_DSMZ cell viability assay (AID 1918926; also: nearly all actives have a fitted effect of over 30% in size)
Procedure, shortened: as §1

[6] = Quantitative High-Throughput drug screen in 47 multiple myeloma cell lines against the NCATS MIPE library collection: AMO1_DSMZ cell viability assay (AID 1918927; also: nearly all actives have a fitted effect of over 30% in size)
Procedure, shortened: as §1

[7] = Quantitative High-Throughput drug screen in 47 multiple myeloma cell lines against the NCATS MIPE library collection: ARP1_JJKsccF8 cell viability assay (AID 1918928; also: nearly all actives have a fitted effect of over 40% in size)
Procedure, shortened: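 Cell viability inhibition in this qHTS is measured via ATP content (CellTiter-Glo) after 48 h drug exposure at 37 °C. Wells hold 500 cells; DMSO-treated wells define 100% and medium-only wells 0%.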
Potency is read from the fitted curve at half-maximal effect.

SMILES	Potency [1]	Potency [2]	Potency [3]	Potency [4]	Potency [5]	Potency [6]	Potency [7]
CCCCCCOC(=O)N=C(N)c1ccc(NCc2nc3cc(C(=O)N(CCC(=O)OCC)c4ccccn4)ccc3n2C)cc1	23.5 µM (active)	16.6 µM (active)	14.8 µM (active)	7.43 µM (active)	–	–	–
Fc1ccc(C(c2ccc(F)cc2)N2CCN(CC=Cc3ccccc3)CC2)cc1	inactive	inactive	inactive	inactive	inactive	inactive	–
CCOC(=O)N1CCN([N+]([O-])=NOc2cc(ON=[N+]([O-])N3CCN(C(=O)OCC)CC3)c([N+](=O)[O-])cc2[N+](=O)[O-])CC1	4.69 µM (active)	4.69 µM (active)	0.0526 µM (active)	–	2.64 µM (active)	inactive	–
O=C(O)C1=NC(C(=O)O)CC(C=CN2c3cc(O)c(OC4OC(CO)C(O)C(O)C4O)cc3CC2C(=O)O)=C1 (stereo not drawn)	inactive	inactive	–	inactive	inactive	–	–
OC1CCC(Nc2ncc3nc(Nc4c(F)cc(F)cc4F)n([C@@H]4CCOC4)c3n2)CC1 (stereo partly drawn)	inactive	8.33 µM (active)	–	inactive	0.0012 µM (active)	16.6 µM (active)	33.2 µM (active)
COc1c(C)c2c(c(O)c1CC=C(C)CCC(=O)OCCN1CCOCC1)C(=O)OC2	5.26 µM (active)	inactive	1.18 µM (active)	inactive	inactive	0.372 µM (active)	–
CC(=O)OCC(=O)[C@@]12OC(C)(C)O[C@H]1C[C@H]1[C@@H]3C[C@H](F)C4=CC(=O)C=C[C@]4(C)[C@@]3(F)[C@@H](O)C[C@@]12C	inactive	–	0.0148 µM (active)	inactive	inactive	inactive	–
CC(C)N(CCCNC(=O)Nc1ccc(C(C)(C)C)cc1)C[C@H]1O[C@@H](n2cc(Br)c3c(N)ncnc32)[C@H](O)[C@H]1O	23.5 µM (active)	16.6 µM (active)	inactive	–	–	inactive	–
CCOC(=O)[C@H](CCc1ccccc1)N[C@@H](C)C(=O)N1CCCC1C(=O)O (stereo partly drawn)	inactive	–	inactive	inactive	inactive	inactive	inactive
C[C@H]1O[C@@H](n2cc(F)c(=O)[nH]c2=O)[C@H](O)[C@H]1O	inactive	14.8 µM (active)	1.32 µM (active)	–	inactive	–	inactive
O=C1NC(=O)C(=Cc2ccc(-c3ccc(F)cc3O)o2)S1	inactive	0.418 µM (active)	–	inactive	–	3.32 µM (active)	–
CN(C)CCN(C)C(=O)c1ccc(NC(=O)Nc2ccc(-c3nc(N4CCOCC4)c4ccn(CC(F)(F)F)c4n3)cc2)cc1	0.0372 µM (active)	0.0264 µM (active)	0.0235 µM (active)	–	0.209 µM (active)	0.418 µM (active)	–
O=C1C(CCC(O)c2ccc(F)cc2)C(c2ccc(O)cc2)N1c1ccc(F)cc1 (stereo not drawn)	inactive	inactive	–	inactive	inactive	inactive	inactive
CC=C1C2C=C(C)CC1(N)c1ccc(=O)[nH]c1C2 (stereo not drawn)	inactive	inactive	inactive	inactive	inactive	inactive	–
CN(C)CCN(Cc1ccc(Cl)cc1)c1ccccn1	inactive	9.35 µM (active)	inactive	inactive	–	–	inactive
NC(N)=Nc1nc(CSCCC(N)=NS(N)(=O)=O)cs1	inactive	10.5 µM (active)	inactive	inactive	23.5 µM (active)	–	inactive
CNC(=O)[C@H](CC1=CN=C2C=CCC=C12)NC(=O)[C@@H](CC(=O)NO)CC(C)C	inactive	26.4 µM (active)	0.118 µM (active)	0.0743 µM (active)	–	0.0743 µM (active)	inactive
CC[C@H](NC(=O)[C@H](C)NC)C(=O)N1C[C@@H](O)C[C@H]1Cc1c(-c2[nH]c3cc(F)ccc3c2C[C@H]2C[C@H](O)CN2C(=O)[C@H](CC)NC(=O)[C@H](C)NC)[nH]c2cc(F)ccc12	inactive	16.6 µM (active)	9.35 µM (active)	–	–	4.69 µM (active)	–
NC(=O)c1ncn([C@@H]2O[C@H](CO)[C@@H](O)[C@@H]2O)n1	inactive	inactive	inactive	inactive	inactive	–	–
C[C@]12CCC3=C4CCC(=O)C=C4CC[C@@H]3[C@H]1CC[C@@]2(O)CC#N	inactive	inactive	–	–	inactive	–	inactive
O=C(Nc1ncc(SCCN2CCCC2)s1)[C@]1(c2ccc(S(=O)(=O)C3CC3)cc2)C[C@@H]1C1CCCCC1	18.7 µM (active)	14.8 µM (active)	–	8.33 µM (active)	18.7 µM (active)	8.33 µM (active)	26.4 µM (active)
CO[C@H]1O[C@@H]2O[C@@]3(C)CC[C@@H]4[C@@H](C)CC[C@@H]([C@H]1C)[C@@]24OO3	inactive	–	–	–	1.48 µM (active)	1.87 µM (active)	–
CN1CC(=O)N2C(Cc3c([nH]c4ccccc34)[C@H]2c2ccc3c(c2)OCO3)C1=O (stereo partly drawn)	inactive	inactive	inactive	inactive	inactive	inactive	–
CN(CC=CC#CC(C)(C)C)Cc1cccc2ccccc12	inactive	inactive	–	inactive	–	inactive	inactive

SMILES	Potency [1]	Potency [2]	Potency [3]	Potency [4]	Potency [5]	Potency [6]	Potency [7]
CC[C@H]1OC(=O)[C@H](C)[C@@H](O[C@H]2C[C@@](C)(OC)[C@@H](O)[C@H](C)O2)[C@H](C)[C@@H](O[C@@H]2O[C@H](C)C[C@H](N(C)C)[C@H]2O)[C@](C)(O)C[C@H](C)C(=NOCOCCOC)[C@H](C)[C@@H](O)[C@]1(C)O	inactive	inactive	–	inactive	inactive	–	inactive
CCC=CC[C@H]1C(=O)CC[C@@H]1CC(=O)OC	inactive	–	inactive	inactive	inactive	inactive	inactive
CC=C(C(=CC)c1ccc(O)cc1)c1ccc(O)cc1	20.9 µM (active)	–	23.5 µM (active)	16.6 µM (active)	inactive	16.6 µM (active)	–
COc1ccc2c(c1)CC[C@H]1[C@@H]2CC[C@]2(C)[C@@H](NCCCCCCN3C(=O)C=CC3=O)CC[C@H]12	inactive	inactive	inactive	inactive	inactive	inactive	–
COc1ccc(-c2oc3c(CC=C(C)C)c(O)cc(O)c3c(=O)c2O)cc1	20.9 µM (active)	–	inactive	inactive	18.7 µM (active)	–	–
COc1ccc(C=CC(=O)Nc2ccccc2C(=O)O)cc1OC	inactive	–	inactive	inactive	inactive	–	–
OC[C@H]1O[C@@H](Oc2ccc(O)cc2)[C@H](O)[C@@H](O)[C@H]1O	–	inactive	–	inactive	inactive	–	–
COc1cc2nc(-c3cc(F)ccc3O)nc(N[C@@H]3CNC[C@@H]3C(C)(C)O)c2cc1OC	–	2.64 µM (active)	6.62 µM (active)	6.62 µM (active)	11.8 µM (active)	6.62 µM (active)	–
CC(=O)OCC(=O)[C@@]1(O)CC[C@H]2[C@@H]3CCC4=CC(=O)C=C[C@]4(C)[C@@H]3[C@@H](O)C[C@@]21C	–	inactive	–	–	inactive	–	–
C[C@@H]1[C@H](O)[C@@H](C)C=CC=CC=CC=CC=CC=CC=C[C@H](O[C@@H]2O[C@H](C)[C@H](O)[C@H](N)[C@@H]2O)C[C@@H]2O[C@](O)(C[C@@H](O)C[C@@H](O)[C@H](O)CC[C@@H](O)C[C@@H](O)CC(=O)O[C@H]1C)C[C@H](O)[C@@H]2C(=O)O	–	inactive	–	inactive	inactive	–	7.43 µM (active)
O=C(C=Cc1ccc(O)cc1)c1ccc(O)cc1O	–	13.2 µM (active)	–	–	–	10.5 µM (active)	–
O=C1Nc2ccc(I)cc2C1=Cc1cc(Br)c(O)c(Br)c1	inactive	–	–	14.8 µM (active)	inactive	16.6 µM (active)	–
CCC(=C(CC)c1ccc(O)cc1)c1ccc(O)cc1	8.33 µM (active)	–	–	16.6 µM (active)	–	–	–
COc1cc(C=CC(=O)O)ccc1O	–	inactive	inactive	inactive	inactive	inactive	–
COc1ccc(-c2cc(=O)c3c(O)cc(O[C@@H]4O[C@H](CO[C@@H]5O[C@@H](C)[C@H](O)[C@@H](O)[C@@H]5O)[C@@H](O)[C@H](O)[C@@H]4O)cc3o2)cc1O	inactive	–	inactive	–	–	inactive	–
CC(C)c1c(C(=O)Nc2ccccc2)c(-c2ccccc2)c(-c2ccc(F)cc2)n1CC[C@H](O)C[C@@H](O)CC(=O)O	14.8 µM (active)	–	–	inactive	–	inactive	18.7 µM (active)
FC(F)(F)c1ccc(C=Cc2nc(COc3ccc(CCCCn4ccnn4)cc3)co2)cc1	0.0662 µM (active)	–	0.001 µM (active)	–	–	0.0105 µM (active)	–
CCC[C@@H](NC(=O)[C@@H]1[C@H]2CCC[C@@H]2CN1C(=O)[C@@H](NC(=O)[C@@H](NC(=O)c1cnccn1)C1CCCCC1)C(C)(C)C)C(=O)C(=O)NC1CC1	–	14.8 µM (active)	–	18.7 µM (active)	inactive	18.7 µM (active)	–
CC(C)n1c(C=C[C@H](O)C[C@H](O)CC(=O)O)c(-c2ccc(F)cc2)c2ccccc21	–	18.7 µM (active)	9.35 µM (active)	–	inactive	16.6 µM (active)	–
CCC(=C(c1ccc(O)cc1)c1ccc(OCCNC)cc1)c1ccccc1	–	5.9 µM (active)	–	26.4 µM (active)	23.5 µM (active)	20.9 µM (active)	–
CC1(C)[C@H]2CC[C@]3(C)[C@@H](C(=O)C=C4[C@@H]5C[C@@](C)(C(=O)O)CC[C@]5(C)CC[C@]43C)[C@@]2(C)CC[C@@H]1O	–	inactive	inactive	inactive	inactive	–	–
CN(C(Cc1ccc(OS(=O)(=O)c2cccc3cnccc23)cc1)C(=O)N1CCN(c2ccccc2)CC1)S(=O)(=O)c1cccc2cnccc12 (stereo not drawn)	–	5.26 µM (active)	5.9 µM (active)	5.9 µM (active)	–	8.33 µM (active)	–
C=C[C@@H]1CN2CCC1C[C@@H]2C(O)c1ccnc2ccc(OC)cc12 (stereo partly drawn)	–	inactive	–	inactive	–	inactive	1.87 µM (active)
